Test results: PMC5540273 (PLoS ONE, 2017)
Values joined by “and” are separate entries in the source; they are usually repeats but may differ in a detail not shown here. Equal entries are not always repeated. Where two headings read alike, the source gives them in different places.

What was measured:
Details in all cases: n = 1
NEK7 = tested on: NEK7
NEK9 = tested on: NEK9
NIK = tested on: T1, NIK
T1 construct: gene MAP3K14

NIM1 = tested on: T2, NIM1
T2 construct: gene MGC42105

NLK = tested on: NLK
OSR1 = tested on: T3, OSR1
T3 construct: gene OXSR1

PAK1 = tested on: PAK1
PAK2 = tested on: PAK2
PAK3 = tested on: PAK3
PAK4 = tested on: PAK4
[1] = concentration: 1 μM, replicates: in singlicate
[2] = concentration: 1 μM,replicates: in singlicate, 1 µM
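Note: KINOMEscan kinase panel screen.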

Cl.Oc1ccc(-c2nc(-c3ccccc3)[nH]c2-c2ccncc2)cc1 [SB-428218]
%Inh (NEK7; [1]): 0% | %Inh (NEK9; [1]): 0% | %Inh (NIK; [1]): 74% | %Inh (NIM1; [1]): 38% | %Inh (NLK; [1]): 45% | %Inh (OSR1; [1]): 0% | %Inh (PAK1; [1]): 55% | %Inh (PAK2; [1]): 55% | %Inh (PAK3; [1]): 20% | %Inh (PAK4; [1]): 0%

COc1cc2ncnc(Nc3ccc4nc(-c5ccccc5)[nH]c4c3)c2cc1OC.Cl [GW282450]
%Inh (NEK7; [1]): 0% | %Inh (NEK9; [1]): 22% | %Inh (NIK; [1]): 23% | %Inh (NIM1; [1]): 18% | %Inh (NLK; [1]): 38% | %Inh (OSR1; [1]): 11% | %Inh (PAK1; [1]): 9% | %Inh (PAK2; [1]): 9% | %Inh (PAK3; [1]): 0% | %Inh (PAK4; [1]): 0%

COc1cc2nccc(Nc3ccc(NC(=O)c4ccc(C)cc4)c(O)c3)c2cc1OC.Cl [GW440132]
%Inh (NEK7; [1]): 0% | %Inh (NEK9; [1]): 14% | %Inh (NIK; [1]): 15% | %Inh (NIM1; [1]): 7% | %Inh (NLK; [1]): 0% | %Inh (OSR1; [1]): 17% | %Inh (PAK1; [1]): 0% | %Inh (PAK2; [1]): 0% | %Inh (PAK3; [1]): 22% | %Inh (PAK4; [1]): 0%

CCn1c(-c2ccccn2)nc2cnccc21 [SB-736398]
%Inh (NEK7; [1]): 0% | %Inh (NEK9; [1]): 0% | %Inh (NIK; [1]): 24% | %Inh (NIM1; [1]): 34% | %Inh (NLK; [1]): 0% | %Inh (OSR1; [1]): 0% | %Inh (PAK1; [1]): 22% | %Inh (PAK2; [1]): 24% | %Inh (PAK3; [1]): 31% | %Inh (PAK4; [1]): 0%

O=C(Nc1n[nH]c2nc(-c3nccs3)c(Br)cc12)C1CC1 [SB-742251]
%Inh (NEK7; [1]): 0% | %Inh (NEK9; [1]): 0% | %Inh (NIK; [1]): 44% | %Inh (NIM1; [1]): 0% | %Inh (NLK; [1]): 0% | %Inh (OSR1; [1]): 7% | %Inh (PAK1; [1]): 2% | %Inh (PAK2; [1]): 16% | %Inh (PAK3; [1]): 20% | %Inh (PAK4; [1]): 0%

C[C@@H]1CCCCN1c1cc(-c2ccc3c(N)n[nH]c3c2)nc(N)n1 [GSK2258759]
%Inh (NEK7; [1]): 0% | %Inh (NEK9; [1]): 0% | %Inh (NIK; [1]): 7% | %Inh (NIM1; [1]): 0% | %Inh (NLK; [1]): 23% | %Inh (OSR1; [1]): 0% | %Inh (PAK1; [1]): 6% | %Inh (PAK2; [1]): 0% | %Inh (PAK3; [1]): 0% | %Inh (PAK4; [1]): 0%

Cc1ccc(NC(=O)Nc2cccc(C(F)(F)F)c2)cc1 [GSK955403]
%Inh (NEK7; 1 µM): 0% | %Inh (NEK9; 1 µM): 0% | %Inh (NIK; 1 µM): 8% | %Inh (NIM1; 1 µM): 0% | %Inh (NLK; 1 µM): 15% | %Inh (OSR1; 1 µM): 0% | %Inh (PAK1; 1 µM): 24% | %Inh (PAK2; 1 µM): 5% | %Inh (PAK3; 1 µM): 0% | %Inh (PAK4; 1 µM): 4%

Fc1cc(Cl)ccc1Nc1ccnc2cc(I)ccc12 [GW551191]
%Inh (NEK7; [1]): 0% | %Inh (NEK9; [1]): 5% | %Inh (NIK; [1]): 7% | %Inh (NIM1; [1]): 19% | %Inh (NLK; [1]): 59% | %Inh (OSR1; [1]): 6% | %Inh (PAK1; [1]): 18% | %Inh (PAK2; [1]): 9% | %Inh (PAK3; [1]): 14% | %Inh (PAK4; [1]): 0%

Cc1cccc(-c2nc(Nc3ccncc3)c3ccccc3n2)n1 [GW855857]
%Inh (NEK7; [1]): 0% | %Inh (NEK9; [1]): 0% | %Inh (NIK; [1]): 0% | %Inh (NIM1; [1]): 0% | %Inh (NLK; [1]): 47% | %Inh (OSR1; [1]): 0% | %Inh (PAK1; [1]): 0% | %Inh (PAK2; [1]): 0% | %Inh (PAK3; [1]): 0% | %Inh (PAK4; [1]): 0%

COC(=O)c1c(-c2ccccc2)c2cc(C(=O)O)ccc2c(=O)n1Cc1ccccc1
%Inh (NEK7; [1]): 0% | %Inh (NEK9; [1]): 0% | %Inh (NIK; [1]): 0% | %Inh (NIM1; [1]): 0% | %Inh (NLK; [1]): 0% | %Inh (OSR1; [1]): 0% | %Inh (PAK1; [1]): 14% | %Inh (PAK2; [1]): 22% | %Inh (PAK3; [1]): 0% | %Inh (PAK4; [1]): 0%

CS(=O)(=O)c1ccc(-c2c(-c3ncn[nH]3)sc(N3CCOCC3)c2C#N)cc1
%Inh (NEK7; [1]): 0% | %Inh (NEK9; [1]): 0% | %Inh (NIK; [1]): 0% | %Inh (NIM1; [1]): 21% | %Inh (NLK; [1]): 0% | %Inh (OSR1; [1]): 0% | %Inh (PAK1; [1]): 2% | %Inh (PAK2; [1]): 10% | %Inh (PAK3; [1]): 6% | %Inh (PAK4; [1]): 5%

COc1cc(Nc2nccc(N3CCC(NC(=O)Nc4cc(C)ccc4C)C3)n2)cc(OC)c1OC (stereo not drawn) [GSK1379762]
%Inh (NEK7; [1]): 54% | %Inh (NEK9; [1]): 32% | %Inh (NIK; [1]): 32% | %Inh (NIM1; [1]): 27% | %Inh (NLK; [1]): 0% | %Inh (OSR1; [1]): 9% | %Inh (PAK1; [1]): 11% | %Inh (PAK2; [1]): 4% | %Inh (PAK3; [1]): 29% | %Inh (PAK4; [1]): 0%

Cc1cccc(-c2nc(C)cc(Nc3ccncc3)n2)n1 [GSK257997]
%Inh (NEK7; [1]): 0% | %Inh (NEK9; [1]): 46% | %Inh (NIK; [1]): 10% | %Inh (NIM1; [1]): 6% | %Inh (NLK; [1]): 30% | %Inh (OSR1; [1]): 10% | %Inh (PAK1; [1]): 44% | %Inh (PAK2; [1]): 41% | %Inh (PAK3; [1]): 32% | %Inh (PAK4; [1]): 23%

COc1cccc(-c2cc(-c3c[nH]nc3-c3ccccn3)ccn2)c1 [GW680338]
%Inh (NEK7; [1]): 0% | %Inh (NEK9; [1]): 1% | %Inh (NIK; [1]): 19% | %Inh (NIM1; [1]): 21% | %Inh (NLK; [1]): 6% | %Inh (OSR1; [1]): 0% | %Inh (PAK1; [1]): 0% | %Inh (PAK2; [1]): 0% | %Inh (PAK3; [1]): 9% | %Inh (PAK4; [1]): 9%

CC(=O)Nc1nc2cnc(Nc3cc(NC(=O)c4cccc(CCC#N)c4)ccc3C)nc2s1
%Inh (NEK7; [1]): 6% | %Inh (NEK9; [1]): 0% | %Inh (NIK; [1]): 0% | %Inh (NIM1; [1]): 0% | %Inh (NLK; [1]): 0% | %Inh (OSR1; [1]): 0% | %Inh (PAK1; [1]): 0% | %Inh (PAK2; [1]): 0% | %Inh (PAK3; [1]): 7% | %Inh (PAK4; [1]): 5%

CSc1nn2c(=O)cc(N3CCOCC3)nc2n1Cc1cccc(C(F)(F)F)c1C [GSK2363608]
%Inh (NEK7; [2]): 3% and 0% | %Inh (NEK9; [2]): 22% and 2% | %Inh (NIK; [2]): 0% and 6% | %Inh (NIM1; [2]): 2% and 12% | %Inh (NLK; [2]): 2% and 37% | %Inh (OSR1; [2]): 15% and 7% | %Inh (PAK1; [2]): 0% and 38% | %Inh (PAK2; [2]): 0% and 37% | %Inh (PAK3; [2]): 8% and 0% | %Inh (PAK4; [1]): 0%

Cc1csc(-c2nc(Nc3ccncc3)c3ccccc3n2)n1 [GW869640]
%Inh (NEK7; [1]): 0% | %Inh (NEK9; [1]): 16% | %Inh (NIK; [1]): 32% | %Inh (NIM1; [1]): 40% | %Inh (NLK; [1]): 64% | %Inh (OSR1; [1]): 17% | %Inh (PAK1; [1]): 12% | %Inh (PAK2; [1]): 56% | %Inh (PAK3; [1]): 28% | %Inh (PAK4; [1]): 9%

COc1cccc(NC(=O)NC2CCN(c3ccnc(Nc4ccc(F)cc4)n3)C2)c1 (stereo not drawn) [GSK1379721]
%Inh (NEK7; [1]): 16% | %Inh (NEK9; [1]): 35% | %Inh (NIK; [1]): 2% | %Inh (NIM1; [1]): 14% | %Inh (NLK; [1]): 0% | %Inh (OSR1; [1]): 4% | %Inh (PAK1; [1]): 0% | %Inh (PAK2; [1]): 0% | %Inh (PAK3; [1]): 0% | %Inh (PAK4; [1]): 0%
